# Laboratory results reported in PubChem BioAssay AID1478 (National Center for Advancing Translational Sciences (NCATS), 2009).
# Among all 200,000 compounds or so, about 860 (0.43%) were called active. Calls come from the whole dose curve; as a rule, active = well fitted inhibition curve with a large enough effect; inconclusive = small, poorly fitted or top-dose-only effect; inactive = flat fitted curve, though single readings scatter. Many of the other results were omitted from the sample, so actives are more common in it than they were.
# Biological target: Cruzipain (Trypanosoma cruzi) (UniProt P25779)
# Sequence (P25779 123-467 limits assumed): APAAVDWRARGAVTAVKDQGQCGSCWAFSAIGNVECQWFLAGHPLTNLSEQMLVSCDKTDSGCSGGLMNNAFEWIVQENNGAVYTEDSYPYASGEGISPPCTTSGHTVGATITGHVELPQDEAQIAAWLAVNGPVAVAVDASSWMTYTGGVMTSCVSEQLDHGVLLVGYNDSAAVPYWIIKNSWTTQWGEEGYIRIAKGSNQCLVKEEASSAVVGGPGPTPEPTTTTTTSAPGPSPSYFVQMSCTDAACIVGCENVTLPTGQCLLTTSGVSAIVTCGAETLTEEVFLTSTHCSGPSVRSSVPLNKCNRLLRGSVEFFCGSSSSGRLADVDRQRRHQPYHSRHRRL
# Assay: qHTS Assay for Promiscuous and Specific Inhibitors of Cruzain (with detergent); note: nearly all actives have a fitted effect of over 40% in size
# Conditions: purified cruzain, Z-FR-AMC fluorescence, 0.01% Triton
# Description: Cruzain (3.4.22.51) is a cysteine protease from the tropical parasite Trypanosoma cruzi. Dual qHTS experiment was performed against the NCGC compound collection in order to 1) identify novel inhibitors of the enzyme and 2) profile the compound collection for promiscuous inhibitors operating via colloidal aggregation (by performing detergent-free and detergent-containing comparison screens). Cruzain was assayed by the use of fluorogenic coumarin-based substrate Z-FR-AMC: proteolytic cleavage releases AMC, whose fluorescence is measured at 360 nm excitation and 450 nm emission. Purified cruzain was supplied by the labs of Prof. James McKerrow and Brian Shoichet, UC San Francisco.
# This assay had 0.01% Triton X-100 concentration. See also releated assay "qHTS Assay for Promiscuous and Specific Inhibitors of Cruzain (without detergent)" with 0.00005% Triton X-100.
# See following references for additional details:
# Assay Provider: Shoichet, Brian; University of California, San Fancisco
# Screening Center PI: Austin, C.P.
# Screening Center: NIH Chemical Genomics Center [NCGC]
# Buffer: 100 mM Sodium Acetate, pH 5.5, 5 mM DTT, Triton X-100 concentration: 0.01%.
# Buffer in columns 3 and 4 as negative control (no enzyme).
# Substrate solution: 2 uM final concentration of Z-FR-AMC (catalog number I-1160, Bachem) dispensed throughout the plate.
# Enzyme: 1.5 nM Cruzain final concentration in columns 1, 2, 5-48. Column 1 is neutral (100% activity). Column 2 contained titration of covalent inhibitor K11777, starting concentration 1 mM, then 1:2 dilution in duplicate).
# Three uL of enzyme or buffer were dispensed to 1536-well Greiner black solid bottom plates. Compounds and controls (23 nL) were transferred via Kalypsys PinTool. The plates were incubated for 15 min at room temperature, and then 1 uL of substrate solution was added to start the reaction. The plates were immediately transferred to and read 4 times every 30 seconds for 2 min on ViewLux High-throughput CCD imager (Perkin-Elmer) using 360 nm excitation and 450 nm emission fluorescence protocol. The fluorescence intensity difference between the third and the first time points (time lapse of 60 seconds) was used to compute reaction progress.
# Potency is the fitted concentration of half-maximal effect.
Compound,"max response, negative = inhibition",Potency
CCOc1ccc(C(NC(=O)c2cc(OC)c(OC)c(OC)c2)c2cc(Cl)c3cccnc3c2O)cc1 (stereo unspecified),1.88% (inactive),–
Cc1cc(C)nc(N(C#N)CC(=O)Nc2ccccc2)n1,7.7% (inactive),–
COc1cc(OC)cc(C(=O)Nc2cc3nn(-c4ccccc4)nc3cc2Cl)c1,6.82% (inactive),–
COc1ccc(Cn2c(=O)c3oc4ccccc4c3n(CC(=O)Nc3ccc(F)cc3F)c2=O)cc1,-0.479% (inactive),–
O=C(CCn1c(=S)[nH]c2ccccc2c1=O)NCCCN1CCCC1=O,0.249% (inactive),–
COc1ccccc1-n1c(-c2ccc(C)cc2)cn2c3c(=O)n(C)c(=O)n(C)c3nc12,0.477% (inactive),–
COc1cccc(-c2nnc3n(CCc4ccccc4)c(=O)c4ccccc4n23)c1O,-2.72% (inactive),–
Cc1cccc(C(=O)NCCCN2CCCC2=O)c1,6.06% (inactive),–
O=C1CCCc2cc(S(=O)(=O)N3CCCC(C(=O)NCc4ccccc4)C3)ccc2N1 (stereo unspecified),-1.43% (inactive),–
Cc1cc2c(cc3c(SCc4cccc(Cl)c4)nnc(C)n32)o1,-4.57% (inactive),–
CCOc1cc(-c2nnc(SCC(=O)NC3CCCCC3)nc2-c2ccc(OC)c(OCC)c2)ccc1OC,0.915% (inactive),–
CCCCn1c(CCCNC(=O)CC)nc2ccccc21,-2.07% (inactive),–
COc1ccc(Cl)cc1NC(=O)Cn1c(=O)c2ccccc2n2nncc12,-4.81% (inactive),–
COc1cc(NC(=O)CSc2nc3nc(C)c(Cc4ccc(C)cc4)c(C)n3n2)cc(OC)c1OC,-4.19% (inactive),–
CCc1ccccc1NC(=O)Cc1ccc(NC(=O)N2CCCCc3ccccc32)cc1,-5.61% (inactive),–
O=C(COC(=O)[C@H](Cc1ccccc1)NC(=O)c1cccs1)Nc1cc(F)ccc1F,–,20 µM (active)
OCc1cnc(SCc2ccc(F)cc2)n1Cc1ccc(F)cc1,-1.84% (inactive),–
CCn1c(=N)c(C(=O)NCCCOC)cc2c(=O)n3cccc(C)c3nc21,–,31.6 µM (active)
CCOc1ccc(CNC(=O)c2cc(-c3ccc(Cl)s3)nc3ccccc23)cc1,-0.709% (inactive),–

Compound,"max response, negative = inhibition",Potency
Clc1ccccc1CSc1nnc(-c2ccco2)c(-c2ccco2)n1,–,25.1 µM (active)
O=C(Nc1ccc(Br)cc1)c1ccc(Br)c(S(=O)(=O)NCc2ccccc2)c1,-3.54% (inactive),–
CCCCCn1c(CCCNC(=O)c2ccccc2OC)nc2ccccc21,-1.13% (inactive),–
COc1cccc(NC(=S)NCCCN2CCOCC2)c1,-2.47% (inactive),–
CC(Oc1ccc(Cl)cc1)C(=O)OCC(=O)Nc1ncc(Cl)cc1Cl (stereo unspecified),-4.76% (inactive),–
Cc1cccn2c(=O)c3cc(C(=O)NC(C)c4ccccc4)c(=N)n(CCCO)c3nc12 (stereo unspecified),-22.8% (inactive),–
CN(c1ccc(C(=O)NCc2ccccn2)cc1)S(C)(=O)=O,1.59% (inactive),–
CC(=O)Nc1cc(C(=O)NCc2ccc(F)cc2Cl)ccc1Sc1ccc(Cl)cc1,1.77% (inactive),–
CC(C)c1ccc(NC(=O)Cn2nnc(C(=O)NCCc3ccccc3)c2N)cc1,0.0037% (inactive),–
N=c1oc2ccccc2cc1C(=O)N/N=C/c1ccccc1,-4.25% (inactive),–
CCN(CC)S(=O)(=O)c1nnc(NC(=O)COc2ccccc2Cl)s1,-2.1% (inactive),–
COC(=O)c1ccccc1NC(=O)c1cc(-c2ccccc2O)no1,-8.5% (inactive),–
CCOc1ccc(CNC(=O)c2cc(=O)[nH]c3ccc(S(=O)(=O)N4CCCCC4)cc23)cc1,0.425% (inactive),–
Cc1ccc(-c2cc(C(=O)Oc3ccccc3Cl)no2)cc1C,-5.97% (inactive),–
Cc1cccc(N2CCN(C(=O)CCn3c(=O)c4cccn4c4cccnc43)CC2C)c1 (stereo unspecified),-4.9% (inactive),–
C=CC(=O)c1ccc2ccccc2c1,–,3.98 µM (active)
CCCNC(=O)c1ccc2c(c1)ncn2-c1ccc(C)cc1C,0.948% (inactive),–
COc1ccc(Cl)cc1NC(=O)CNc1ccccc1F,-7.98% (inactive),–
CCCn1c(-c2ccc(F)cc2)nc2c(NCC3CCCN3CC)nc(C)nc21 (stereo unspecified),-1.1% (inactive),–

Compound,"max response, negative = inhibition",Potency
CCn1c(=N)c(S(=O)(=O)c2ccc(F)cc2)cc2c(=O)n3ccccc3nc21,–,22.4 µM (active)
CC(=O)c1ccc2c(ccc3ccccc32)c1,-9.87% (inactive),–
O=C(CS(=O)(=O)c1cccc2nsnc12)N1CCN(c2cccc(Cl)c2)CC1,-2.29% (inactive),–
O=C(NCc1ccccc1)C(=O)NCC(c1ccco1)S(=O)(=O)c1ccc(Cl)cc1 (stereo unspecified),-1.1% (inactive),–
Cc1ccc(S(=O)(=O)NC(=O)COc2ccccc2C)cc1,-0.523% (inactive),–
COc1ccc(Cl)cc1NC(=O)COC(=O)C(CC(C)C)N1C(=O)C2CC=CCC2C1=O (stereo unspecified),–,12.6 µM (active)
Cc1ccc(C)c(Cn2c(CCCNC(=O)C3CCCCC3)nc3ccccc32)c1,-3.31% (inactive),–
Cc1ccc(NC(=O)c2cc(S(=O)(=O)NCCC3=CCCCC3)ccc2F)cc1C,1.53% (inactive),–
Cc1c(C(=O)N(C)C)sc2c1c(=O)n(-c1ccc(F)cc1)c(=O)n2CC(=O)N(C)c1ccccc1,1.44% (inactive),–
O=C(C1COc2ccccc2O1)N(Cc1cccnc1)c1nc2c(F)cc(F)cc2s1 (stereo unspecified),-3.06% (inactive),–
O=C(CNC(=O)c1ccco1)OCC(=O)c1ccccc1,-1.99% (inactive),–
COc1ccccc1/C=C/C1=NC(=C\N(C)C)/C(=O)O1,-17.3% (inactive),–
Cc1ccccc1OCC(=O)NCC(=O)OCC(=O)c1ccc2ccccc2c1,–,5.01 µM (active)
CCOc1ccc(/C=N/NC(N)=S)cc1,-18.1% (inactive),–
CCOC(=O)c1c(C)[nH]c(CCC(=O)Nc2ccc(OC)c(OC)c2)c1C,2.38% (inactive),–
CCc1ccc(-c2cc(C(=O)NCc3ccco3)c3ccccc3n2)s1,–,22.4 µM (active)
O=c1cc2nc(-c3ccccc3)nc(SCCOc3ccc(Cl)cc3)n2[nH]1,0.045% (inactive),–
CCc1nc(-c2cc(S(=O)(=O)N3CCN(c4ccc(OC)cc4)CC3)ccc2OC)no1,-3.17% (inactive),–
